# “And” between values parts separate entries of the source, which are not always exact repeats. Identical values can stand only once. Inconclusive results are not listed. Where a call stands in place of a potency, no number is given. Unmarked numbers belong to inactive results. The source made the active and inactive calls. Calls come from the whole dose curve; as a rule, active = well fitted curve in the direction sought with a large enough effect; inconclusive = small, poorly fitted or top-dose-only effect, or another doubt; inactive = no such curve, though single readings can be large; an effect the other way counts as inactive or inconclusive.
# Assays:
# [1] = target: Calcium and integrin-binding protein 1 (Homo sapiens) (UniProt Q99828); test: Primary qHTS for Identification of Calcium Integrin Binding Protein 1 (CIB1) Competitor (AID 1508620);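 note: GST tagged CIB1 binding a fluorescein labelled alphaIIb integrin peptide tracer; top concentration of the series differs between compounds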
# Sequence of Calcium and integrin-binding protein 1 (Homo sapiens) (Q99828 whole entry, looked up): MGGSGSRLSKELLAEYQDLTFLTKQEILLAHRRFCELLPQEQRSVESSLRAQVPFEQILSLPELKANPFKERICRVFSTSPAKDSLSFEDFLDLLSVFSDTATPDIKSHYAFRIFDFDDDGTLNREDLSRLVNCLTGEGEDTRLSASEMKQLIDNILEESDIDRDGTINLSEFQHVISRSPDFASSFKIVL
# Summary of the method: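 Fluorescence polarization competition: GST-tagged CIB1 (1 uM final) preincubated with compound 15 min at room temperature, then FITC-labelled alphaIIb peptide (100 nM final) added. After 15 min at room temperature, polarization read at Ex 480/Em 540.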
# [2] = Primary qHTS for inhibitors of nuclear receptor binding SET domain protein 2 (NSD2) in an isogenic RCH-ACV NSD2 p.E1099K mutant (9B) (AID 1645876); note: nearly all actives have a fitted effect of over 70% in size; note: potency is the fitted concentration of half-maximal effect
# [3] = Primary qHTS for inhibitors of nuclear receptor binding SET domain protein 2 (NSD2) in an RCH-ACV wild type WT cells (2C) (AID 1645877); note: nearly all actives have a fitted effect of over 70% in size; note: potency is the fitted concentration of half-maximal effect
# [4] = target: Rap guanine nucleotide exchange factor 3 (Homo sapiens) (UniProt O95398); test: Confirmatory qHTS for agonist of cAMP-regulated guanine nucleotide exchange factor 3 (EPAC1) (AID 1645881);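 note: EPAC1 catalysed release of BODIPY-GDP from Rap1B seen as fluorescence loss; nearly all actives have a fitted effect of over 75% in size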
# Sequence of Rap guanine nucleotide exchange factor 3 (Homo sapiens) (O95398 whole entry, looked up): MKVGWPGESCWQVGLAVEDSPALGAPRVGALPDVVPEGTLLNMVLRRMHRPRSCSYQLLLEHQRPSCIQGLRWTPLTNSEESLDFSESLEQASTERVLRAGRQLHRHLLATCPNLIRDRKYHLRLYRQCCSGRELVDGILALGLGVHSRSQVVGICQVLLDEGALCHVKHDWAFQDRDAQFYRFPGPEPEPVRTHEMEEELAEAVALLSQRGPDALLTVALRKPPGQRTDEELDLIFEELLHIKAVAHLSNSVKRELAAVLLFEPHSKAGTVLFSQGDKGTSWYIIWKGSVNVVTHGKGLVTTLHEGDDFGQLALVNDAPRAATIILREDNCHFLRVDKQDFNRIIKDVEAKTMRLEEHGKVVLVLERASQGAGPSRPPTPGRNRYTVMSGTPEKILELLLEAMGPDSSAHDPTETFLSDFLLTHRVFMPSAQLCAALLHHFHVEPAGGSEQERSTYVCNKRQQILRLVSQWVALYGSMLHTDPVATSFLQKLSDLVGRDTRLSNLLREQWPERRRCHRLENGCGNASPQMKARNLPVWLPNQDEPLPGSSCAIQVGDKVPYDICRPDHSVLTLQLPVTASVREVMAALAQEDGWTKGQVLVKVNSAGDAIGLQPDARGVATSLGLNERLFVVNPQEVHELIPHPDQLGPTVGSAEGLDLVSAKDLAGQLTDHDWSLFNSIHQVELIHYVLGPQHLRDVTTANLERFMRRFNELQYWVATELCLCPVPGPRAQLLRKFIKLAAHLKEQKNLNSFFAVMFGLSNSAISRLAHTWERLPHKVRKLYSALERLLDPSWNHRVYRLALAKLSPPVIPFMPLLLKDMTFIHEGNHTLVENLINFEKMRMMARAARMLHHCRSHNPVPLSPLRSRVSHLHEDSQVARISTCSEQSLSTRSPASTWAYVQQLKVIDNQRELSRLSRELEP
# [5] = target: Rap guanine nucleotide exchange factor 4 (Homo sapiens) (UniProt Q8WZA2); test: Confirmatory qHTS for agonist of cAMP-regulated guanine nucleotide exchange factor 4 (EPAC2) (AID 1645884);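 note: nucleotide exchange releases bodipy-GDP from Rap1 and this lowers its fluorescence; nearly all actives have a fitted effect of over 65% in size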
# Sequence of Rap guanine nucleotide exchange factor 4 (Homo sapiens) (Q8WZA2 whole entry, looked up): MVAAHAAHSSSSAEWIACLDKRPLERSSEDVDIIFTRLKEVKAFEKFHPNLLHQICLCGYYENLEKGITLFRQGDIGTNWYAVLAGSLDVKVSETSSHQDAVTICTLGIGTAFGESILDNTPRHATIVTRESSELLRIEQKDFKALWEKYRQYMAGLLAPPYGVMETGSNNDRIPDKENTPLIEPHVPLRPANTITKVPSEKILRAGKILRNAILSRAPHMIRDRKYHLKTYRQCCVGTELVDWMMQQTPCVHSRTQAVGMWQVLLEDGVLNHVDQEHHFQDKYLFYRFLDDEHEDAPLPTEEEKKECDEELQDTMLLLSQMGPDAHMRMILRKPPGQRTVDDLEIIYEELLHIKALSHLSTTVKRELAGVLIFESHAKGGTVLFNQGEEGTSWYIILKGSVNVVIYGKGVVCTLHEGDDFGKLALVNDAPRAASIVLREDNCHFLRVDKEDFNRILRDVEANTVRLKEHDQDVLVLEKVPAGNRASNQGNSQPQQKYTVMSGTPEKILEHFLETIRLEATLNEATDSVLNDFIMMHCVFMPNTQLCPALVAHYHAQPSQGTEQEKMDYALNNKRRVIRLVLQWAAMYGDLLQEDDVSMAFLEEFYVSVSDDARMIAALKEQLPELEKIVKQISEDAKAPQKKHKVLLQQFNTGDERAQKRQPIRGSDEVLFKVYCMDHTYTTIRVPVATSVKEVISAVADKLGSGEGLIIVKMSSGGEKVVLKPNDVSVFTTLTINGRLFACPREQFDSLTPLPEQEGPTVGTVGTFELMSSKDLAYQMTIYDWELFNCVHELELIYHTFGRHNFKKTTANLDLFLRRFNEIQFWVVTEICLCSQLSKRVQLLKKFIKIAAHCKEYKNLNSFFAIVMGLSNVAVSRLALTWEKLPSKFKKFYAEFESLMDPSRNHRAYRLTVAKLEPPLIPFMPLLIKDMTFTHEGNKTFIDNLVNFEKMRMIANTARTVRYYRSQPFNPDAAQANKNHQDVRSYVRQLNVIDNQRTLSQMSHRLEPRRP
# [6] = target: Rap guanine nucleotide exchange factor 4 (Homo sapiens) (UniProt Q8WZA2); test: Confirmatory qHTS for antagonist of cAMP-regulated guanine nucleotide exchange factor 4 (EPAC2) (AID 1645885); note: nearly all actives have a fitted effect of over 25% in size
# [7] = target: Rap guanine nucleotide exchange factor 3 (Homo sapiens) (UniProt O95398); test: Counterscreen qHTS for antagonist of cAMP-regulated guanine nucleotide exchange factor 3 (EPAC1) (AID 1645888);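 note: fluorescence loss as bound BODIPY-GDP is released from Rap1B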
# Summary of the method: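 Rap1B–BODIPY-GDP (250 nM) with 50 uM GDP; compounds pin-transferred to 9.74 nM–152 uM final (activator) or from 7.32 nM upwards (inhibitor). Fluorescence Ex/Em 480/540 nm read at 5 and 30 min, then after adding cAMP or buffer, at room temperature.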
structure (smiles),measurement,setting,value
CO[C@@H]1CC(OC2CCC3(C)C(CCC45CCC(C6=CC(=O)OC6)C(C)(CCC43)C5=O)C2)O[C@H](C)[C@@H]1O[C@@H]1O[C@H](CO[C@@H]2O[C@H](CO)[C@@H](O)[C@H](O)[C@H]2O)[C@@H](O)[C@H](O)[C@H]1O (some centres undefined),Potency,[1],inactive
same,Potency,[2],1.73 µM (active)
same,Potency,[3],3.46 µM (active)
CC(=O)[C@H]1CC[C@H]2[C@@H]3CC=C4C[C@@H](OS(=O)(=O)O)CC[C@]4(C)[C@H]3CC[C@]12C,Potency,[1],inactive
same,Potency,[2],inactive
same,Potency,[3],inactive
same,outcome,[4],inactive
same,outcome,[5],inactive
same,Potency,[6],inactive
same,outcome,[7],inactive
C[C@@H]1CC[C@]2(C(=O)O)CC[C@]3(C)C(=CCC4[C@@]5(C)CC[C@H](O)[C@](C)(C(=O)O)C5CC[C@]43C)C2[C@]1(C)O (some centres undefined),Potency,[1],inactive
same,Potency,[2],inactive
same,Potency,[3],inactive
C[C@H]1CC[C@@]2(OC1)O[C@H]1CC3[C@@H]4CC[C@@H]5C[C@@H](O[C@@H]6O[C@H](CO)[C@@H](O[C@@H]7O[C@H](CO[C@@H]8OC[C@@H](O)[C@H](O)[C@H]8O)[C@@H](O[C@@H]8O[C@H](CO)[C@H](O)[C@H](O)[C@H]8O)[C@H](O)[C@H]7O)[C@H](O)[C@H]6O)CC[C@]5(C)C4CC[C@]3(C)[C@H]1[C@@H]2C (some centres undefined),Potency,[1],inactive
same,Potency,[3],3.46 µM (active)
CN1C(=O)c2sccc2N(C)c2nc(Nc3ccc(S(N)(=O)=O)cc3)ncc21,Potency,[1],inactive
same,Potency,[2],1.05 µM (active)
same,Potency,[3],0.59 µM (active)
C=C1C(=O)O[C@@H]2C[C@H](C)[C@@H]3CC(=O)[C@H](O)[C@@]3(C)C[C@H]12,Potency,[1],inactive
same,Potency,[2],20.5 µM (active)
same,Potency,[3],10.3 µM (active)
CC(=O)O[C@@H]1CC[C@@]2(C)C(CC[C@]3(C)C2[C@H](O)C=C2[C@H]4[C@@H](C)[C@H](C)CC[C@]4(C)CC[C@]23C)[C@@]1(C)C(=O)O (some centres undefined),Potency,[1],inactive
same,Potency,[2],inactive
same,Potency,[3],inactive
C=C1C(=O)OC2C3=C(C)C(=O)CC3C(C)CC(O)C12 (centres undefined),Potency,[1],inactive
same,Potency,[3],14.5 µM (active)
CO[C@H]1O[C@@H]2O[C@@]3(C)CCC4[C@H](C)CCC([C@H]1C)[C@]42OO3 (some centres undefined),Potency,[1],inactive
same,Potency,[3],6.49 µM (active)
CCC(C)(OC(C)=O)C(=O)O[C@H]1[C@H](OC(C)=O)[C@]2(CO)[C@H](O)[C@H](O)[C@]3(C)C(=CCC4[C@@]5(C)CC[C@H](O[C@@H]6O[C@H](C(=O)O)[C@@H](O)[C@H](O[C@@H]7OC[C@H](O)[C@H](O[C@@H]8OC[C@H](O)[C@H](O)[C@H]8O)[C@H]7O)[C@H]6O[C@@H]6O[C@H](CO)[C@@H](O)[C@H](O)[C@H]6O)C(C)(C)C5CC[C@]43C)[C@@H]2CC1(C)C (some centres undefined),"activity change, negative = inhibition",[1],5.33% [at 12.4 µM]
same,Potency,[3],2.44 µM (active)
CCn1c(=O)c(-c2ccc(Cl)cc2Cl)cc2cnc(Nc3ccc(N4CCNCC4)c(F)c3)nc21,Potency,[1],inactive
same,Potency,[2],290 nM (active) and 662 nM (active)
same,Potency,[3],728 nM (active) and 742 nM (active)
C=CC(C)(O)CC/C=C(\C)C(=O)OC1C(O)C(CO)OC(OC(=O)C23CCC(C)(C)CC2C2=CCC4C5(C)CCC(OC6OC(COC7OCC(OC(C)=O)C(O)C7OC7OC(COC(C)=O)C(O)C(O)C7OC(C)=O)C(O)C(O)C6OC6OCC(O)C(O)C6O)C(C)(C)C5CCC4(C)C2(C)C(O)C3O)C1OC1OCC(OC2OCC(O)C(OC3OCC(O)C(O)C3O)C2O)C(O)C1O (centres undefined),"activity change, negative = inhibition",[1],5.75% [at 12.4 µM]
same,Potency,[2],0.792 µM (active)
same,Potency,[3],1.25 µM (active)
COc1cc(OC)c(NC(=O)c2ccc(Cc3cc4c(cc3C)C(C)(C)CCC4(C)C)o2)c(OC)c1,Potency,[1],inactive
same,Potency,[3],23 µM (active)
C[C@@H]1O[C@@H](O[C@H]2[C@@H]3C=CO[C@@H](O[C@@H]4O[C@H](CO)[C@@H](O)[C@H](O)[C@H]4O)[C@@H]3[C@@]3(CO)O[C@@H]23)[C@H](O)[C@H](OC(=O)/C=C/c2ccccc2)[C@H]1O,Potency,[1],inactive
same,Potency,[3],5.41 µM (active)
C=C(C(=O)OC)[C@@H]1CC=C2C=CC(=O)[C@H](C)[C@@]2(C)C1,Potency,[1],inactive
same,Potency,[3],20.5 µM (active)
CC(C)(C)c1ccc(C(=O)Nc2cc(Cl)c(Br)cc2C(=O)O)cc1,Potency,[1],inactive
same,Potency,[3],11.5 µM (active)
C=C1C(=O)OC2CC(C)C(CCC(C)O)=CCC12 (centres undefined),Potency,[1],inactive
same,Potency,[3],16.3 µM (active)
C=C1C(OC2OC(CO)C(O)C(O)C2O)CC2C(C)(C)C(O)CCC2(C)C1CC/C(C)=C\COC(=O)CC(=O)O (centres undefined),Potency,[1],inactive
same,Potency,[3],4.83 µM (active)
CC(=O)O[C@@]12CO[C@@H]1C[C@H](O)[C@@]1(C)C(=O)[C@H](O)C3=C(C)[C@@H](OC(=O)[C@H](O)[C@@H](NC(=O)OC(C)(C)C)c4ccccc4)C[C@@](O)([C@@H](OC(=O)c4ccccc4)C12)C3(C)C (some centres undefined),Potency,[1],inactive
same,Potency,[2],0.004 µM (active)
same,Potency,[3],0.0032 µM (active)
COc1cc(S(C)(=O)=O)ccc1Nc1nc2ccc(-c3ccc(NC(=O)[C@H](C)c4ccc(F)cc4)cc3)cn2n1,Potency,[1],inactive
same,Potency,[2],0.742 µM (active)
same,Potency,[3],0.417 µM (active)
C[C@@H]1O[C@@H](O[C@H]2[C@H](OC(=O)[C@]34CCC(C)(C)C[C@H]3C3=CCC5[C@@]6(C)C[C@H](O)[C@H](O[C@@H]7O[C@H](C(=O)O)[C@@H](O)[C@H](O)[C@H]7O)[C@@](C)(CO)C6[C@H](O)C[C@@]5(C)[C@]3(C)C[C@H]4O)O[C@@H](CO)[C@@H]2O)[C@H](O)[C@H](O)[C@H]1O[C@@H]1OC[C@@H](O)[C@H](O[C@H]2OC[C@](O)(CO)[C@H]2O)[C@H]1O (some centres undefined),"activity change, negative = inhibition",[1],1.16% [at 12.4 µM]
same,Potency,[3],0.122 µM (active)
C=C[C@](C)(O)CC[C@H]1C(C)=CC(=O)[C@H]2C(C)(C)CCC[C@]12C,Potency,[1],inactive
same,Potency,[3],18.3 µM (active)
C=C1[C@H]2CC[C@H](C(=O)O)[C@@]23CC[C@H](C3)C1(C)C,Potency,[1],inactive
same,Potency,[2],inactive
same,Potency,[3],inactive
COC1CC/C=C(\C)C(=O)Nc2cc(O)cc(c2)CC(C)CC(OC)C(O)C(C)/C=C(\C)C1OC(N)=O (centres undefined),Potency,[1],inactive
same,Potency,[2],2.52 µM (active)
same,Potency,[3],2.82 µM (active)

# From PubChem BioAssay (NCATS)
